Source: PubChem
ATXN viability = cell viability loss in ATXN counter-screen; S2 cells (HEK-293 line with an ATXN2-luciferase reporter) viability, CellTiter-Fluor protease fluorescence, 24 h; Potency, µM (doses to about 56.7 µM), most hits filed as cytotoxic; hit rate 0.49% among 400,000; note: potency is the fitted concentration of half-maximal effect; nearly all actives have a fitted effect of over 40% in size
DRD3 antagonist = antagonists of human D3 dopamine receptor; P35462; D3R cells, DiscoveRx beta-arrestin luminescence, antagonist mode; hits give low values; max response, negative = inhibition, %; hit rate 2.5% among 360,000; AID 652054; in the data active = max response below about -50%; inconclusive = no clear call, values can overlap the other calls; note: % is set by controls: 0 for no effect and ±100 for the full control effect
Target sequence (P35462 whole entry, looked up): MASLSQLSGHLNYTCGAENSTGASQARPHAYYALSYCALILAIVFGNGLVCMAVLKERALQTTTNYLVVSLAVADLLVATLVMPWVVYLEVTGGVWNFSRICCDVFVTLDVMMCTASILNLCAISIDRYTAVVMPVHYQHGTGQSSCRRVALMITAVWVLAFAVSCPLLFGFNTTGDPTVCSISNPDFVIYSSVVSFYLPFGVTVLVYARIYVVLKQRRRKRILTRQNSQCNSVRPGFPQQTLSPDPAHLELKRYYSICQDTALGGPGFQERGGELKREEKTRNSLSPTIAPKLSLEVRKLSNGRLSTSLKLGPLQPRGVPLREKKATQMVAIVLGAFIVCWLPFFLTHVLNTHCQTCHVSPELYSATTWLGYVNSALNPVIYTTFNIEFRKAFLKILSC
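Cells plated overnight at 1500 cells/well, then exposed to library compounds with dopamine controls for 90 minutes at 37 degrees C. DiscoveRx reagent added for 30–60 minutes at room temperature; luminescence read, quantitative HTS format.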
HepG2 viability = kills HepG2 cells in TGF-b inhibitor counter-screen; HepG2 CAGA-GFP viability, ATP luminescence, 18 h; Potency, µM (series often up to 46.1 µM), without a hit: at the top dose activity change, negative = cytotoxicity, usual class: cytotoxic; hit rate 0.76% among 410,000; AID 588856; note: potency is the fitted concentration of half-maximal effect
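CellTiter-Glo luminescence gave cytotoxicity after 18 hours at 37 degrees C. The cells were HepG2 CAGA-GFP in 1% FBS DMEM, stimulated with 500 pg/mL TGF-beta after compound addition. %Activity was normalised to no-cell wells (complete cell-killing) and DMSO (no toxicity), and curves were fitted and classified.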
TGFb inhibitor = blocks TGF-b signaling; Potency, µM (series often up to 46.1 µM), without a hit: top-dose activity, negative = inhibition, hits mostly inhibitors; hit rate 1.2% among 410,000; HepG2 CAGA-GFP TGF-b/SMAD3 reporter, GFP fluorescence, 18 h; TGF-beta stimulated, 500 pg/mL final; note: potency is the fitted concentration of half-maximal effect; % is set by controls: 0 for no effect and ±100 for the full control effect; nearly all actives have a fitted effect of over 65% in size
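Per well, imaged GFP fluorescence of HEPG2 CAGA-GFP cells gives the signal; cells get compound, then TGF-beta (500 pg/mL final), 18 h at 37 degrees C; %Activity versus -TGF-beta and +DMSO controls.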
ATXN2 expr inh = ATXN2 expression inhibition; HEK-293 ATXN2-luciferase reporter, luminescence, 24 h; Potency, µM (doses to about 57 µM), for inactives: top-dose activity change, negative = inhibition, hits mostly inhibitors; hit rate 0.72% among 360,000; note: potency is the fitted concentration of half-maximal effect; % is set by controls: 0 for no effect and ±100 for the full control effect; nearly all actives have a fitted effect of over 55% in size
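ATXN2-luciferase reporter cells (luciferase flanked by upstream and downstream ATXN2 gene portions) were treated 24 h at 37 °C with compounds at up to 57 uM. SteadyGlo luminescence gave expression; GF-AFC fluorescence gave viability.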
DRD3 agonist = agonists of human D3 dopamine receptor; P35462; D3R DiscoveRx beta-arrestin cells, luminescence, 90 min; max activation, %; hit rate 0.58% among 410,000; in the data active = max activation above about 30%; note: 0% is about no effect
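Agonist-mode cell screen: cells plated at 1500/well and incubated overnight at 37 °C, then exposed to library compounds for 90 min at 37 °C. Detection reagent was added for 30–60 min at room temperature, and luminescence was read.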
The depositor's hits bear a star; i = inactive; ? = inconclusive; nt = no result given; [ ] = dose if it differs, or a comment. Shown are actives, neighbours in structure and some others; about 4.7% of the full set was active somewhere. Unless noted, calls come from the whole dose curve; as a rule, active = well fitted curve in the direction sought with a large enough effect; inconclusive = small, poorly fitted or top-dose-only effect, or another doubt; inactive = no such curve, though single readings can be large; an effect the other way counts as inactive or inconclusive.

SMILES | ATXN viability | DRD3 antagonist | HepG2 viability | TGFb inhibitor | ATXN2 expr inh | DRD3 agonist
COc1cccc(NC(=O)Nc2ccc(Br)cn2)c1 | i | 0 | -8% | -11% | 5% | 49*
C=CCNc1oc(COc2ccc(C)cc2)nc1C#N | i | 11 | -3% | 11% | 35% | -3
O=C(O)[C@H](CC(=O)N1C[C@@H]2CCCC[C@H]2C1)Cc1ccccc1 | nt | nt | nt | nt | 12% | nt
O=C(Nc1ccc2cn[nH]c2c1)c1c(Cl)cccc1Cl | i | -8 | 8% | 10% | 2% | -3
Cc1ccc(O)c(C(=O)CC(=O)c2ccccc2Cl)c1 | nt | -9 | -28% | -30% | -34% | 2
CCN(CC)CCNC(=O)CSc1c2c(nc3cc(Cl)ccc13)CCCC2 | nt | ? | -79% | 18µM* | nt | -3
CCOc1ccc(CCNC(=O)CS(=O)(=O)Cc2nc(-c3cccc(Cl)c3)oc2C)cc1 | i | nt | -11% | ? | -31% | -9
CCN1CCCC1CNC(=O)c1cnn(-c2nccc(-c3ccco3)n2)c1C1CC1 (centres undefined) | i | nt | nt | nt | nt | nt
CCN(CC)CCCNc1nc(-c2ccccc2)nc2ccccc12 | ? | -25 | -22% | -13% | ? | 0
CC(N)=Nc1ccc([N+](=O)[O-])cc1 | i | -20 | 3% | 4% | -6% | 2
O=C(O)C1CCCCC1C(=O)Nc1ccccc1F (centres undefined) | i | -51* | -29% | -26% | -13% | -8
CC(C)CC(=O)Nc1nnc(S(=O)(=O)N(CC(C)C)c2ccccc2)s1 | nt | nt | 0% | -6% | nt | -15
COc1ccc(CCNc2nc(C)nc3c2oc2ccccc23)cc1OC | i | -29 | -24% | -9% | ? | 4
Cc1onc(-c2c(Cl)cccc2Cl)c1C(=O)N/N=C(\N)COc1ccc(Cl)cc1 | ? | 8 | -64% | 6.3µM* | ? | 4
CC1=C(C(=O)Nc2ccc(C)cc2C)C(c2ccccc2)n2ncc(C(=O)Nc3ccccc3)c2N1 (centres undefined) | i | nt | -10% | -8% | -7% | 3
Cc1nc(N2CCC(C)CC2)c2c(C)c(C(=O)Nc3ccc(C)c(F)c3)sc2n1 | i | 25 | 2% | -1% | 1% | 9
CCNC(=O)C1(C)CCCN(Cc2csc(-c3ccccc3)n2)C1 (centres undefined) | i | 12 | -1% | -4% | 4% | -3
O=C(N/N=C/c1cc(Cl)cc(Cl)c1O)c1ccncc1 | i | 18 | -54% | ? | nt | 6
CCOC(=O)c1c(NC(=O)CSc2ncccn2)sc2c1CCN(Cc1ccccc1)C2 | i | -81* | -24% | 0% | -30% | -12
O=C(COc1ccc2c3c(c(=O)oc2c1)CCC3)N[C@@H](Cc1ccccc1)C(=O)O | i | 12 | 2% | 6% | 2% | 33*
O=C(NC1CCCC1)c1cc(=O)[nH]c2ccccc12 | i | -15 | -9% | -3% | nt | 33*
O=C1C=CC(=C(c2ccc(O)cc2)c2ccc(O)cc2)C=C1 | 16µM* | 0 | 10µM* | ? | ? | -4
Cc1c(O)ccc(/C=N/Nc2nc(-c3cccnc3)nc3ccccc23)c1O | ? | 40 | 6.3µM* | ? | nt | 3
Cc1ccc2ccc3c(c2n1)NS(=O)(=O)c1ccc(C(F)(F)F)cc1-3 | nt | nt | 4% | 7.1µM* | nt | nt
CCCc1cc(=O)[nH]c(Nc2cc(Cl)ccc2OC)n1 | i | nt | -3% | -6% | 8% | -30
Oc1[nH]c2ccccc2c1N=Nc1ccccn1 | i | 1 | -19% | -15% | 54% | 5
COc1cccc2oc(-c3ccco3)cc(=O)c12 | ? | -54* | -49% | ? | -39% | -7
Cn1cccc1CNCc1ccccc1Cl | i | -64* | -13% | 1% | -5% | -31
